Results as given in PubChem BioAssay (NCI).
“And” between values parts separate entries of the source, which are not always exact repeats. Equal entries are not always repeated. The panel holds about 79,000 compounds, 15% with a hit somewhere; the sample as a whole holds those more often. Rule as the data show it: active = growth inhibition above about 70%; inactive = the rest.

How the values were obtained:
[1] = NCI Yeast Anticancer Drug Screen. Data for the rad50 strain (AID 155);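 also: 0% = growth of vehicle-only cultures of the same strain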; details: S. cerevisiae rad50 strain growth inhibition; at 50.0 µM; active compounds read high
Summary of the method: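 Cells are treated with compound, grown, and their growth is then scored against vehicle-only cultures of the same repair-deficient yeast strain.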

[2] = NCI Yeast Anticancer Drug Screen. Data for the mec2-1 strain (AID 157); details: S. cerevisiae mec2-1 strain, at 50.0 µM, active compounds read high
Summary of the method: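 Growth inhibition is read against vehicle-treated controls after compound exposure of the mec2-1 yeast strain, which is defective in DNA damage repair or cell cycle control.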

[3] = NCI Yeast Anticancer Drug Screen. Data for the sgs1 mgt1 strain (AID 161);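 also: 0% = growth of cultures given vehicle only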; details: S. cerevisiae sgs1 mgt1 strain, at 50.0 µM, active compounds read high
Summary of the method: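 Percent growth inhibition was derived by comparing compound-exposed mutant yeast with vehicle-exposed cultures. The strain carries alterations in DNA damage repair.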

[4] = NCI Yeast Anticancer Drug Screen. Data for the cln2 rad14 strain (AID 165);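 also: 0% = growth equal to vehicle treated cultures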; details: S. cerevisiae cln2 rad14 strain, at 50.0 µM, active compounds read high
Summary of the method: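 Growth inhibition, relative to vehicle-treated controls, is the read-out. The test organism is a yeast strain with defined genetic alterations, cln2 rad14.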

[5] = NCI Yeast Anticancer Drug Screen. Data for the bub3 strain (AID 167); details: S. cerevisiae bub3 mutant strain, at 50.0 µM, active compounds read high
Summary of the method: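 Part of a panel of yeast mutants defective in DNA damage repair or cell cycle regulation. Each strain is grown with compound, and inhibition is calculated relative to solvent-treated cultures.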

[6] = NCI Yeast Anticancer Drug Screen. Data for the mlh1 rad18 strain (AID 175); details: S. cerevisiae mlh1 rad18 strain growth inhibition; at 50.0 µM; active compounds read high
Summary of the method: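 Cells of a genetically altered yeast strain, deficient in DNA damage repair, were treated with compound. Their growth was then compared with that of vehicle-treated cultures to give inhibition.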

Measured: growth inhibition

O=P(O)(O)Oc1ccccc1
inactive: [1] -10.4% and -8.3% | [2] -6.25% and 6.05% | [3] -16.7% and 6.55% | [4] -9.8% and -9.95% | [5] -0.05% and -3.3% | [6] -12.1% and 9.2%

Cc1ccc(S(=O)(=O)N(C)c2ccccc2)cc1
inactive: [1] -18.6% and -3.7% | [2] -50.7% and -1.25% | [3] -0.55% and 10.2% | [4] 1.2% and -25.4% | [5] 11.8% and 16.3% | [6] -10% and 9.95%

O=C1OCC/C1=C\c1ccco1
inactive: [1] 9.55% and -9.2% | [2] 2.2% and 3.9% | [3] 6.15% and 9.15% | [4] -19.1% and 10.9% | [5] -6.75% and 17.9% | [6] 10.3% and -6.35%

CN1C/C(=C\c2ccccc2[N+](=O)[O-])C(=O)/C(=C/c2ccccc2[N+](=O)[O-])C1
inactive: [1] -3.7% and -14.4% | [2] 14.9% and 28.8% | [3] 25.6% and -49% | [4] 4.85% and -8.9% | [5] 13.7% and 21.4% | [6] 16.8% and -29.1%

NCCCNCCSSC/C=C\CSSCCNCCCN
inactive: [1] 1.9% and -5.5% | [2] -15.6% and -4.85% | [3] 1.8% and -15.3% | [4] 1.15% and -16.8% | [5] 7.85% and -2.3% | [6] 11.3% and 1.45%

C=CCC(N)C(=O)O (stereo unspecified)
inactive: [1] -11.9% and -1% | [2] -20.6% and -4.45% | [3] 4.95% and -1.85% | [4] 13.5% and 2.3% | [5] -10.6% and 8.3% | [6] -1.7% and -3%

O=S(=O)(O)NC1CCCCC1
inactive: [1] 29.4% and 4.8% | [2] 16.2% and -1.15% | [3] -7.7% and -4.9% | [4] -50.7% and -6.3% | [5] 11.4% and 10.1% | [6] 11.8% and -9.45%

O=C(O)C1=C/C(=C(/c2ccccc2)c2cc(C(=O)O)c(O)c3ccccc23)c2ccccc2C1=O
inactive: [1] 4.2% and -7.7% | [2] -29.1% and -27.1% | [3] -21.2% and -34.4% | [4] 22.7% and 23.1% | [5] -9.45% and -3.8% | [6] -1.45% and -4.1%

CN(/N=C/c1ccccc1)C(=N)N
inactive: [1] -3.6% and 5.4% | [2] -5.4% and 4.15% | [3] -10.2% and 13.2% | [4] -40.6% and 11.2% | [5] -12.8% and -5.6% | [6] -2.3% and 2.05%

CN(C)C
inactive: [1] 17.1% and 2.45% | [2] -30.6% and -27.2% | [3] 10.4% and -17.1% | [4] -3.8% and -97.7% | [5] 9.8% and -21.9% | [6] 7.8% and -135%

CC(C)N=C(N)C(N)=NC(C)C
inactive: [1] 20.1% and -65.4% | [2] -18% and 6.55% | [3] -2.5% and -13.2% | [4] -67.2% and -46.5% | [5] 1.8% and -11.1% | [6] -14.6% and -16.9%

COc1ccc(C(O)C(NCCO)c2ccc(OC)cc2)cc1 (stereo unspecified)
inactive: [1] 8.85% and -3.55% | [2] 12.8% and -7.35% | [3] 42.7% and -3.7% | [4] -37.6% and -16.8% | [5] -2.25% and 0.05% | [6] 15.7% and -28.1%

O=C(O)c1cc(N=C=S)ccc1-c1c2ccc(=O)cc-2oc2cc(O)ccc12
inactive: [1] 6.3% and 32.9% | [2] 3.7% and 31.5% | [3] -4.85% and 15.3% | [4] 6% and 16.6% | [5] -9.75% and -4.1% | [6] 4.95% and 45.9%

Oc1ccccc1-c1nc2ccccc2o1
inactive: [1] 4.85% and 8.3% | [2] -10.8% and -25.2% | [3] -13.8% and 7.15% | [4] -6.75% and 1.4% | [5] 1.05% and 24.3% | [6] 3.6% and 0.9%

O=C1C(Br)CCCCCCCCCC1Br (stereo unspecified)
inactive: [1] -26.2% and 45% | [2] -6.4% and 11.2% | [3] 4.05% and 50% | [4] -3.1% and 22.9% | [5] -12.3% and 24.4% | [6] 0.9% and 36.4%

COC1OC(COC(C)=O)C(OC(C)=O)C(OC(C)=O)C1NC(=O)N(CCCl)N=O (stereo unspecified)
inactive: [1] -0.5% and -15.6% | [2] -7.1% and -8.6% | [3] -1.2% and -13.6% | [4] 9.65% and 20.3% | [5] 7.95% and 16.2% | [6] -10.5% and -14%

[Cl][Pr]([Cl])[Cl]
inactive: [1] 21.9% and 19.1% | [2] -7.65% and 5.55% | [3] -3.4% and 33.6% | [4] 1.6% and 19.1% | [5] 7.65% and 22.9% | [6] 1.4% and 42.2%

COc1cc2c(cc1OC)CN1CCc3cc(OC)c(OC)cc3C1C2 (stereo unspecified)
inactive: [1] -1.3% and 16.1% | [2] -54.6% and 11.9% | [3] -28.2% and 14.3% | [4] 0.7% and 7.8% | [5] -51.4% and 17.4% | [6] -38.5% and 18.1%

O=[N+]([O-])c1cc(S(=O)(=O)O)ccc1Cl
inactive: [1] -9.65% and 14.6% | [2] 3.25% and -1.15% | [3] -9.3% and -7.65% | [4] 9.2% and 12.7% | [5] 0.1% and 6.25% | [6] 15.2% and 14.8%

CC(=O)OCC1OC(Sc2nc(-c3ccc(C)cc3)c(C#N)c(=O)n2C2OC(COC(C)=O)C(OC(C)=O)C(OC(C)=O)C2OC(C)=O)C(OC(C)=O)C(OC(C)=O)C1OC(C)=O (stereo unspecified)
inactive: [1] 5% and -9.15% | [2] 7.65% and -9.45% | [3] -3.1% and 20.9% | [4] -32% and 10.2% | [5] 7.2% and 20.1% | [6] -7.8% and -34.5%

O=C(O)CCCCC(=O)O
inactive: [1] 2.1% and -5.2% | [2] -6.65% and -1.2% | [3] -3.8% and -32.5% | [4] -30.3% and 8% | [5] -18.1% and -22.1% | [6] -5.6% and 6.85%
